# RMI FANCM FP = inhibitors of human RMI core complex binding to FANCM MM2; AID 1159607; FP signal (polarization) at 33 µM; hit rate 0.58% among 70,000; Fluorescence polarization, RMI core complex with F-MM2 peptide; stronger effect = lower value; in the data active = FP signal below about 40
# * = called active by the depositor; ! = repeats disagree. Only a selection was taken, and hits are over-represented in it overall.
SMILES,RMI FANCM FP
N#Cc1ccc(C(=O)NCC(c2ccsc2)N2CCOCC2)cc1 (stereo not given),66
COC(=O)c1ccc2nc(NC(=O)c3cc(-c4cccs4)nc4ccccc34)sc2c1,85
Cc1cc(NC(=O)C(=O)NN)no1,47
Cc1noc(C)c1S(=O)(=O)N1CCC(C(=O)O)CC1,56
Cc1cc(-c2ccccc2)nc2oc(C(=O)c3ccc(Cl)cc3)c(N)c12,54
CO/N=C1/CC(c2ccccc2)Oc2ccccc21 (stereo not given),56
CCCN1CCCc2cc(CCNS(C)(=O)=O)ccc21,24*
O=C(NCCOc1ccc(F)cc1)c1ccc([N+](=O)[O-])cc1Cl,63
O=C(O)c1ccccc1Nc1ccccc1,55
N#C/C(=C\c1ccc(O)c(O)c1)C(=O)c1ccc(O)c(O)c1,93
COc1ccc(-c2csc3c(=O)n(Cc4ccccc4F)cnc23)cc1,66
CCC(C(=O)N1CCN(Cc2nc(-c3ccc(F)cc3)cs2)CC1)c1ccccc1 (stereo not given),62
NC(=O)CNC(=O)c1ccc(OCc2ccc3ccccc3n2)cc1,60
Clc1ccc(-c2cn3nc(COc4ccc(Cl)cc4Cl)n4c3c2CCCC4)cc1,48
O=C(O)C=Cc1ccc(O)c(O)c1,60
O=C(CSc1nnc(NC(=O)c2ccccc2[N+](=O)[O-])s1)Nc1ccc(OC(F)(F)F)cc1,61
Cc1ccc2nc(-c3ccc(OCC(=O)N=Nc4c(O)[nH]c5ccccc45)cc3)cc(-c3ccccc3)c2c1,20*
Cc1ccc(C2CC(c3cccs3)=NN2C(=O)CSc2nc(=O)n3ccc(C)cc3n2)cc1 (stereo not given),88
O=c1c2scc(-c3ccccc3)c2ncn1Cc1cccc(Cl)c1,63
CCOc1ccc(C(=O)Nc2sc3c(c2-c2nc4ccccc4s2)CCN(C(C)C)C3)cc1,-31*
CCC1CCCCN1S(=O)(=O)c1ccc(C(=O)Nc2nc(-c3cc4cccc(OC)c4o3)cs2)cc1 (stereo not given),19*
O=c1/c(=C/c2ccccc2)sc2nnc(-c3ccc(Cl)cc3)n12,52
Cc1onc(-c2ccccc2)c1C(=O)NC1C(=O)N2[C@@H]1SC(C)(C)[C@@H]2C(=O)O (stereo not given in full),9*
Cc1ccc2cc(CCNC(=S)Nc3ccc(C(F)(F)F)cc3)c(=O)[nH]c2c1,78
Cc1ccc(C)c(OCC(=O)N2CCC(C)CC2)c1,67
SMILES,RMI FANCM FP
Cc1ccc(-c2nnc(NC(=O)c3ccc(Br)s3)o2)c(C)c1,56
CCCc1noc(C)c1C(=O)O,-5*
COCCN1CCCc2ccc(NS(=O)(=O)c3cccc(C)c3)cc21,61
COc1nn(C)cc1-c1nnc(SCc2cccc(C(F)(F)F)c2)n1C,70
O=C(c1ccc(Br)o1)N1CCOCC1,64
CN1CCCN(C(c2ccccc2)c2ccc(Cl)cc2)CC1 (stereo not given),-4*
CN1CCCc2cc(CCNC(=O)c3ccccc3Cl)ccc21,61
CCOC(=O)c1c(NC(=O)c2ccc3ncsc3c2)sc2c1CCN(C(=O)OCC)C2,-5*
COc1ccccc1OCC(O)CNC(C)(C)C (stereo not given),71
COc1ccc(C(O)=C2C(=O)C(=O)N(CCN3CCNCC3)C2c2cccc([N+](=O)[O-])c2)cc1 (stereo not given),57
Cn1c(=O)c2c(ncn2CC(O)CN2CCN(c3ccccc3)CC2)n(C)c1=O (stereo not given),55
CN1CCc2c(n(CC(O)Cn3nnc4ccccc43)c3ccccc23)C1=O (stereo not given),60
CCc1c(C)c(C#N)c2nc3ccccc3n2c1N,66
Cc1ccc(S(=O)(=O)Nc2ncccc2OCc2cc(F)cc(F)c2)cc1,59
O=C(NC(=S)N1CCN(c2ccc(F)cc2)CC1)c1ccccc1,59
CCOC(=O)C(=O)Nc1c(C)nc2ccc(C)cn2c1=O,55
O=C(CC1OC(=O)c2ccccc21)c1ccccc1Cl (stereo not given),51
O=C(Nc1ccccc1)c1cc2ccccc2c(=O)o1,60
Cc1ccc(N=C2C=C(Cl)C(=O)C(Cl)=C2)cc1,54
COc1cc(C)c(C)cc1S(=O)(=O)NCC(c1ccsc1)N1CCc2ccccc2C1 (stereo not given),78
NC(=O)C1Cc2ccccc2N1C(=O)Nc1cccs1 (stereo not given),28*
O=C1Nc2ccccc2C1Cc1ccc(N=Cc2cc(Cl)cc(Cl)c2O)cc1 (stereo not given),37
Cc1nc(-c2ccnc(=S)[nH]2)cs1,57
O=C(CSc1nc2ccccc2[nH]1)Nc1nccs1,57
CC1CN(C(=S)NC(=O)c2ccccc2F)CC(C)O1 (stereo not given),60
SMILES,RMI FANCM FP
CC(C)(C)NC[C@H](O)COc1cccc2c1CCCC2=O,55
CN1c2ccccc2C(=O)/C(=N/Nc2ccccc2Cl)S1(=O)=O,-6*
COC(=O)c1ccc2c(c1)C(=O)/C(=C/c1ccc(O)c(OC)c1)O2,72
CSc1ccccc1NC(=O)C(=O)N1CCC(Cc2ccccc2)CC1,57
O=C(Nc1ccc(S(=O)(=O)N2CCOCC2)cc1)c1ccc(Cl)cc1,55
O=C(NCCN1CCN(c2ccc(F)cc2)CC1)C1CC1,64
N/C(Cn1ccc(C(F)(F)F)n1)=N/OC(=O)Nc1ccc(SC(F)(F)F)cc1,56
COc1ccc(CCNS(=O)(=O)c2cc(C)ccc2C)cc1OC,76
Cn1c(C2CCN(S(C)(=O)=O)CC2)nn(Cc2ccccc2Cl)c1=O,63
Cc1ccc(C)c(NC(=O)Cc2csc(NC(=O)NC3CCCC3)n2)c1,57
Cc1cc(NC(=O)CCN2C(=O)/C(=C3\SC(=S)N(CCC(=O)Nc4cc(C)on4)C3=O)SC2=S)no1,21*
COc1ccc(N2C(=O)C3C4C=CC(O4)C3C2=O)cc1 (stereo not given),56
Cc1ccc(-c2cc(CC(=O)NCc3ccco3)no2)cc1,63
CN1C(=O)CCc2cc(NS(=O)(=O)CBr)ccc21,59
O=C1NC(=S)S/C1=C\c1ccc(OC(F)(F)F)cc1,62
Cc1ccc(-n2c(-c3ccc(Cl)c(Cl)c3)c[nH]c2=S)cc1,73
C(/C=C/c1ccco1)=N/Nc1nnc(-c2ccccc2)c(-c2ccccc2)n1,21*
CC(=O)Nc1ccccc1[N+](=O)[O-],54
O=C(OCC(O)CO)c1ccccc1Nc1ccnc2cc(Cl)ccc12 (stereo not given),-4*!
N#Cc1c(-c2ccc3c(c2)OCO3)nc(N2CCCCC2)[nH]c1=O,23*
COCC(=O)N1CCCc2ccc(NS(=O)(=O)Cc3cccc(C)c3)cc21,73
Cn1c(-c2nc(C(=O)NN3CCOCC3)cs2)cc2ccccc21,3*
O=C(CSc1nnc(NC(=O)C2CC2)s1)NCC1CCCO1 (stereo not given),57
COc1ccc(S(=O)(=O)Nc2ccc3c(c2)N(C(=O)c2ccco2)CC3)cc1F,70
COc1ccc(CC(=O)NCC(c2ccsc2)N2CCCC2)cc1OC (stereo not given),65
CC1(C)CCc2cc(/C=N\O)ccc2O1,60
Cc1ccsc1C1C2=C(CCCC2=O)Nc2c1c(=O)n(C)c(=O)n2C (stereo not given),55
